According to PubChem BioAssay AID1851 (National Center for Advancing Translational Sciences (NCATS), 2009):
Hit rate of the full screen: of about 16,000 compounds, about 5,700 (36%) were called active. Another 24% or so got no clear call; they are omitted. Calls come from the whole dose curve; as a rule, active = well fitted curve in the direction sought with a large enough effect; inconclusive = small, poorly fitted or top-dose-only effect, or effect the other way; inactive = no such curve, though single readings can be large or run the other way. This is one part of the list.

Each compound was assayed against Cytochrome P450 1A2 (Homo sapiens) (UniProt P05177) (assay: Cytochrome panel assay with activity outcomes). Settings: recombinant CYP, pro-luciferin dealkylation, luminescence, p450-cyp1a2; series mostly up to 57.1 µM.
Cytochrome P450 1A2 (Homo sapiens), sequence (P05177 whole entry, looked up): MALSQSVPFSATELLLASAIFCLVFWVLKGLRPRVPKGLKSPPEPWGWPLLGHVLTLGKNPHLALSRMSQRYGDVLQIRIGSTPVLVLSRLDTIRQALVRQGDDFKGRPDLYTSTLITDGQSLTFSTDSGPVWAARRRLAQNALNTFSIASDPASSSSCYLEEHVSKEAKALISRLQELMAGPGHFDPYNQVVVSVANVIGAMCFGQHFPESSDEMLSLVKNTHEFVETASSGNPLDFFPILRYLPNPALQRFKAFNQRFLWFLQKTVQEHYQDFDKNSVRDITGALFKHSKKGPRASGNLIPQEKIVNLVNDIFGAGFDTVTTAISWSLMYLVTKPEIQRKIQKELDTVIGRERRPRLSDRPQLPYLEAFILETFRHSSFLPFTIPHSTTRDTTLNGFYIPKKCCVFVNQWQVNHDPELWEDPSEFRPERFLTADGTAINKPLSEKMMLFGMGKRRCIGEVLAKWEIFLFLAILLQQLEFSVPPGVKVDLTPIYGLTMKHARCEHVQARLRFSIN
% is set by controls: 0 for no effect and ±100 for the full control effect.

AC50, active:
O=S(=O)(NCc1cc(-c2ccc(Cl)cc2)no1)c1ccc(Cl)cc1 8.91 µM
N#Cc1cccc(-c2cc(NCc3cccs3)ncn2)c1 0.794 µM
CCNc1ncc2nc(-c3ccc(Cl)cc3)c(=O)n(C[C@H]3CCCO3)c2n1 0.794 µM
N#Cc1ccccc1NC(=O)Nc1cccs1 7.08 µM
c1ccc(CCc2cccnc2)nc1 0.398 µM
CCN(CCCNC(=O)CC(C(=O)N1CCc2ccccc21)n1ccnc1)c1ccccc1 (centres undefined) 3.16 µM
C=CCNC(=O)c1ccc2nc(-c3ccccc3)c(-c3ccccc3)nc2c1 15.8 µM
Cc1cc(C)c(Cn2cnc(-c3ccc([N+](=O)[O-])cc3)c2)c(C)c1 15.8 µM

AC50, inactive:
Cc1nn(Cc2ccccc2Cl)c(C)c1NC(=O)CCCn1nc(C)c([N+](=O)[O-])c1C
COc1ccc(NC(=O)C2c3cc(OC)c(OC)cc3C(=O)N(C)C2c2cccnc2)cc1OC (centres undefined)
O=C1O/C(=C\Br)CC[C@@H]1c1cccc2ccccc12
CCOC(=O)CSc1nc2ccccc2c(=O)n1CC1CCC(C(=O)NCc2ccco2)CC1 (centres undefined)
Cc1ccc(OC(=O)c2cccc(C(=O)Oc3ccc(C)cc3)n2)cc1
CCN(CC)c1cc(C)c2cc(NC(=O)CNC(C)=O)ccc2n1
COCCNC(=O)c1ccc2c(c1)nc(C)n2-c1cc(OC)c(OC)c(OC)c1
O=C(c1cnc(N2CCN(c3ncccn3)CC2)c2ccccc12)N1CCN(c2ncccn2)CC1
CC[N+](C)(C)c1cccc(O)c1
CC[C@H]1C2=C3C(CC[C@H]4C(OCc5ccc(F)cc5C(F)(F)F)OC[C@](C)([C@@H]34)N(C(=O)OC(C)(C)C)C2)C(COC(C)=O)C1COC(C)=O (some centres undefined)

activity, negative = inhibition, inactive:
N=c1nc(N2CCCCC2)cc(N)n1O -2.65% [at 25.6 µM]
CC1=C/C(=N/O)C([C@H]2C=C(C)CC(C)(C)[C@@H]2O)C(C)(C)C1 (some centres undefined) -5.85% [at 11.4 µM]
Nc1ccn([C@@H]2O[C@H](COC(=O)C34CC5CC(CC(C5)C3)C4)[C@@H](O)[C@@H]2O)c(=O)n1 -18.7% [at 2.29 µM]
NC(N)=NC(N)=Nc1c(F)c(F)c(F)c(F)c1F 10.9% [at 2.29 µM]
COc1cccc([C@H]2Oc3ccc(OC)cc3/C(=N\OC[C@@H](O)[C@@H]3O[C@@H]4OC(C)(C)O[C@@H]4[C@H]3O)[C@@H]2O)c1 -8.99% [at 11.4 µM]
Cc1cc2c(cc1S(N)(=O)=O)S(=O)(=O)CCC2 -16.8% [at 25.6 µM]
